Test results published in PubChem BioAssay.
Active and inactive are the calls of the source.

How the values were obtained:
Albumin (Bos taurus) = Albumin (Bos taurus) (UniProt P02769); assay: compounds binding labelled BSA control protein – biochemical, small-molecule microarray, Alexa647 label, 635/667 nm fluorescence, artefact control for SMM control protein annotation, profiling panel (AID 1118); settings: BSA-A647 binding, fluorescence 635 nm, higher = more signal;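 note: score merges 667 nm emission intensity and signal-to-noise per printed compound spot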
[1] = probe aXIP binding to arrayed compounds – biochemical, NeuroSMM set, 635/667 nm fluorescence, primary screen (AID 1119); settings: small-molecule microarray, higher = more signal, called active from +8 up or from −8 down;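 note: probe is the protein aXip251-270 applied at 1 µg/mL to compound-printed slides; binding of probe to printed compounds measured as 667 nm fluorescence plus signal to noise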
[2] = probe aNOTCH3 binding on compound microarray – biochemical, small-molecule microarray, 635/667 nm fluorescence, primary screen (AID 1120); settings: higher = more signal;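 note: probe is a biotin-tagged antibody raised against NOTCH3 rather than NOTCH3 protein; score merges spot fluorescence near 667 nm with spot signal to noise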
[3] = probe aNOTCH2 binding on compound microarray – biochemical, small-molecule microarray, 635/667 nm fluorescence, primary screen (AID 1121); settings: higher = more signal;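 note: score merges feature fluorescence read at 667 nm with its signal to noise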
[4] = molecular target: Carbonic anhydrase 2 (Homo sapiens) (UniProt P00918); assay: compounds binding carbonic anhydrase 2 – biochemical, small-molecule microarray, Alexa647-labelled CAII, profiling panel (AID 1122); settings: CAII-A647 binding fluorescence, higher = more signal
[5] = COS7 lysate on small-molecule microarray, probe aHis, 635 nm (AID 1123); settings: COS7 cell lysate, fluorescence, higher = more signal;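 note: z-score combines 667nm fluorescence intensity with signal-to-noise per printed compound spot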
[6] = probe aLAP1 signal on lysate-treated microarray – cell lysate, small-molecule microarray, COS7 lysate, primary screen (AID 1124); settings: probe aLAP1, fluorescence, higher = more signal;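 note: lysate comes from COS7 cells expressing LAP1 and is applied at 0.3 µg/mL; score merges spot fluorescence near 667 nm with signal-to-noise over triplicate slides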
Sam68 (KHDRBS1) = assay: compounds binding KHDRBS1 protein – biochemical, small-molecule microarray, 635 nm fluorescence, primary screen (AID 1125); settings: higher = more signal;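 note: score merges 667 nm channel intensity with signal to noise over triplicate slides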
[7] = tested on: Chordin-like protein 2 (CHRDL2); assay: compounds binding chordin-like 2 – biochemical, small-molecule microarray, 635 nm fluorescence, primary screen (AID 1126); settings: fluorescence 635 nm, higher = more signal;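 note: printed compound slides probed with Chrdl2 protein at 4 µg/mL for 1 h at 4 C; score merges 667 nm emission intensity with signal to noise over three replicate slides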
[8] = molecular target: Concanavalin-A (Canavalia ensiformis) (UniProt P02866); assay: compounds binding concanavalin A lectin – biochemical, small-molecule microarray, Alexa647 label, 635 nm, artefact control for SMM control protein annotation, primary screen (AID 1127); settings: ConA-A647 binding fluorescence, higher = more signal;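 note: z combines 667 nm emission intensity with signal-to-noise across three replicate slides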
[9] = compounds binding Alexa647 anti-His antibody – biochemical, small-molecule microarray, 635 nm fluorescence, artefact control for SMM control protein annotation, primary screen (AID 1128); settings: higher = more signal;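 note: score merges feature fluorescence with signal-to-noise for each printed compound spot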
[10] = tested on: Human papillomavirus type 1a E7 protein (residues 1-88); assay: HPV1a E7 small-molecule binders, primary screen, biochemical, small-molecule microarray, residues 1-88, 635 nm (AID 1129); settings: small-molecule microarray binding, fluorescence 635 nm; higher = more signal
[11] = molecular target: Focal adhesion kinase 1 (Homo sapiens) (UniProt Q05397); assay: PTK2 protein binding on printed compound slides – biochemical, small-molecule microarray, 635/667 nm fluorescence, BSA, DTT, primary screen (AID 1130); settings: 635 nm fluorescence, higher = more signal;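 note: composite of spot emission at 667 nm and signal to noise over triplicate slides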
[12] = tested on: Fibrinogen (Alexa647-labelled); assay: Alexa647-fibrinogen binding to printed small molecules – biochemical, small-molecule microarray, 635/667 nm fluorescence, artefact control for SMM control-protein annotation, profiling panel (AID 1131); settings: fibrinogen-A647 binding fluorescence, higher = more signal;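 note: z-score merges 667 nm fluorescence with per-spot signal-to-noise over triplicate slides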
[13] = molecular target: Follistatin (Homo sapiens) (UniProt P19883); assay: FST protein binding to printed compounds – biochemical, small-molecule microarray, 635/667 nm fluorescence, primary screen (AID 1132); settings: 635 nm fluorescence, higher = more signal
[14] = molecular target: Fibroblast growth factor 2 (Homo sapiens) (UniProt P09038); assay: basic fibroblast growth factor binding to printed compounds – biochemical, small-molecule microarray, 635/667 nm fluorescence, primary screen (AID 1133); settings: FGF2, fluorescence 635/667, higher = more signal
[15] = JC-1 mitochondrial potential readout, lung cancer cells – cell-based, A549, JC-1 fluorescence, basal, 24 h, 100 nL, profiling panel (AID 1138); settings: higher = more signal;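 note: A549 lung adenocarcinoma cells under basal conditions with no added stimulus; test concentration not given here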
Lefty1 = Lefty1 protein binding to printed compounds – biochemical, small-molecule microarray, 635/667 nm fluorescence, primary screen (AID 1139); settings: fluorescence 635/667, higher = more signal
[16] = tested on: wheat germ agglutinin (Triticum aestivum), Alexa647-labelled; assay: Alexa647-WGA lectin binding to printed small molecules – biochemical, small-molecule microarray, 635/667 nm fluorescence, artefact control for SMM control-protein annotation, profiling panel (AID 1140); settings: WGA-A647 binding, 635 nm fluorescence, higher = more signal;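 note: score merges 667 nm feature emission with signal to noise over triplicate slides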
[17] = molecular target: Luciferin 4-monooxygenase (Photinus pyralis) (UniProt P08659); assay: inhibition of purified Photinus pyralis luciferase – biochemical, luminescence, purified enzyme, 2006 set, primary screen (AID 1141); settings: purified firefly luciferase, SteadyGlo luminescence, 30 min; higher = more signal, called active from +8 up or from −8 down;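 note: cell-free assay with purified firefly luciferase at 100 ng per well in PBS; test concentration not given here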
Luciferin 4-monooxygenase (Photinus pyralis), sequence (P08659 whole entry, looked up): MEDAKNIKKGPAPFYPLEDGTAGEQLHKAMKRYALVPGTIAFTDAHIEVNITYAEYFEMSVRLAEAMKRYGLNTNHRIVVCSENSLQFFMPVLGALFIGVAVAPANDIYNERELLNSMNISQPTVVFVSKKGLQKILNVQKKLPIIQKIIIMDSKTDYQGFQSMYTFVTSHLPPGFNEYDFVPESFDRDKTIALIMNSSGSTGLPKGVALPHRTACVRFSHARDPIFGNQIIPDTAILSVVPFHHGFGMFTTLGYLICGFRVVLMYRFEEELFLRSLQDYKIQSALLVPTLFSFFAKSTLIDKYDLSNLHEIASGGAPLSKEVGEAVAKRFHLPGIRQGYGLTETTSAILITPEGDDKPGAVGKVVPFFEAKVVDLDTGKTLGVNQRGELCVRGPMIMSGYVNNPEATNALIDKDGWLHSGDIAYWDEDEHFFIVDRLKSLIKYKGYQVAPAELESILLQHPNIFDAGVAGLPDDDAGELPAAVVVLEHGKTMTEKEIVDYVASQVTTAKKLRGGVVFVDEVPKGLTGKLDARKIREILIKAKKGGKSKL

Fibroblast growth factor 2 (Homo sapiens), sequence (P09038 whole entry, looked up): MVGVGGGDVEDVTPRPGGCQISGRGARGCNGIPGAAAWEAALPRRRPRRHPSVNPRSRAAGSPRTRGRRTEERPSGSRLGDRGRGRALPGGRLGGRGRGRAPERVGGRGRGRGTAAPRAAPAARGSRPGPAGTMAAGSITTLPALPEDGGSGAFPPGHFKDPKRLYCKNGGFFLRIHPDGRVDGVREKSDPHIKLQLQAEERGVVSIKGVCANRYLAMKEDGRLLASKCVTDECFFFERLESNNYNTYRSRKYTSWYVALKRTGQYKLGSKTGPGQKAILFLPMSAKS
Focal adhesion kinase 1 (Homo sapiens), sequence (Q05397 whole entry, looked up): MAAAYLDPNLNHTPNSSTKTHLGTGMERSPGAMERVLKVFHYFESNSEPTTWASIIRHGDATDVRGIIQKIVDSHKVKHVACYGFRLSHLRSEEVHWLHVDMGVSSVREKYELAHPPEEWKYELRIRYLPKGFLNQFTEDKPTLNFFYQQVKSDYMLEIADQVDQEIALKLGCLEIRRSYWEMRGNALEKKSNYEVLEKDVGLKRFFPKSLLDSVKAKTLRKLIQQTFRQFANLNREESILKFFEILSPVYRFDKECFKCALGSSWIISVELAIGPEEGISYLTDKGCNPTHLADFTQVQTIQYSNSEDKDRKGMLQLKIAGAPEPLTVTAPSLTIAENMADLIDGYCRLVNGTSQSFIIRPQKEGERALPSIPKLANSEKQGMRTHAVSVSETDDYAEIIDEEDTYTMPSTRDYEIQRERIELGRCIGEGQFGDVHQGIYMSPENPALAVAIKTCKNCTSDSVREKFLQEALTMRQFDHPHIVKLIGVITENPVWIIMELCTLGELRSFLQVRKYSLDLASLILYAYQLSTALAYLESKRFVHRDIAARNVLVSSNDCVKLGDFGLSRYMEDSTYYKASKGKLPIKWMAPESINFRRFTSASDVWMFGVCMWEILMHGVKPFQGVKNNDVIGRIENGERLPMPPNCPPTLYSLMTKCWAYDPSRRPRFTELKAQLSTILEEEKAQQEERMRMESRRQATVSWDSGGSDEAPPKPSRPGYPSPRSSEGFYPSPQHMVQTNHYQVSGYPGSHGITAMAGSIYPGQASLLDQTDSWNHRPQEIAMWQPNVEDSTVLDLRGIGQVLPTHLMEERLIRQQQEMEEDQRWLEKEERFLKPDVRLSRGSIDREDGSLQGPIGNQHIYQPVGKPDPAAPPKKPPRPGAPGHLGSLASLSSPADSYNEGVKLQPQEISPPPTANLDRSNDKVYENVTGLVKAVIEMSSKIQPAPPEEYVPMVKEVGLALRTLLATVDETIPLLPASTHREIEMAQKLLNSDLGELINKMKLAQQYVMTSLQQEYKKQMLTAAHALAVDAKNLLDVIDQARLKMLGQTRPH
Albumin (Bos taurus), sequence (P02769 whole entry, looked up): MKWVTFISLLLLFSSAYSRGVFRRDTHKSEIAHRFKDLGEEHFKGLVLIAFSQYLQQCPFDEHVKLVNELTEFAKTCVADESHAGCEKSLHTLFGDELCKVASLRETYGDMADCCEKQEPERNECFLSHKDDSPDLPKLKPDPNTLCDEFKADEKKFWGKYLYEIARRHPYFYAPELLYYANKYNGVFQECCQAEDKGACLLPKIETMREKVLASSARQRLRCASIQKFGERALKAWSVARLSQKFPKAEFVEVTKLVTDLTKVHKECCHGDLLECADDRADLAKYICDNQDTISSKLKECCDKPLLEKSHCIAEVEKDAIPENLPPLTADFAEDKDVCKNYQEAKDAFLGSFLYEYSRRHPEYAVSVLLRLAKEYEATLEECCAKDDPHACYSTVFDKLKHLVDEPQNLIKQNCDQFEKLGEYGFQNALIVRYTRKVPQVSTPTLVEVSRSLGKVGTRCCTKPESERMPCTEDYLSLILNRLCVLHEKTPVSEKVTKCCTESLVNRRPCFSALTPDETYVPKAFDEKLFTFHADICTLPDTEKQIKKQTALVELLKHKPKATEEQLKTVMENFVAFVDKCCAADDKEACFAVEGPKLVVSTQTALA
Follistatin (Homo sapiens), sequence (P19883 whole entry, looked up): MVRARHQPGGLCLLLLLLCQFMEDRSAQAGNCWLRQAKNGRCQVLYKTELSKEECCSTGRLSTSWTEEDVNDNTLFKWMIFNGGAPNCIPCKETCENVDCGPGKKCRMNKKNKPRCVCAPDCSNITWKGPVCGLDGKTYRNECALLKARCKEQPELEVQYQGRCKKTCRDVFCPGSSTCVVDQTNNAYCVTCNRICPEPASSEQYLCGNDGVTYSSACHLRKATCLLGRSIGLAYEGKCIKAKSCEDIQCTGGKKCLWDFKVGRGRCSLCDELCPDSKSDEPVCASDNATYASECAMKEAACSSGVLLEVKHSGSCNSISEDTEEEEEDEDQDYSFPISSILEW
Concanavalin-A (Canavalia ensiformis), sequence (P02866 whole entry, looked up): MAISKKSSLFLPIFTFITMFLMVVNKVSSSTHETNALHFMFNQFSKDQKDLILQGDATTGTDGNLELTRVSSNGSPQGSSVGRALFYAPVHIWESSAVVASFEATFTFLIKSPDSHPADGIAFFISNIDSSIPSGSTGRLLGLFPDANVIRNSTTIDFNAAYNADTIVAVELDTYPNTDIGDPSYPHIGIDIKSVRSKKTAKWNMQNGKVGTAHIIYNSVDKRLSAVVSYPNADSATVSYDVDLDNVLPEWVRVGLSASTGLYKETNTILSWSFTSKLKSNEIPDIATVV

Row | SMILES | composite z-score (Albumin (Bos taurus)) | composite Z-score [1] | composite z-score [2] | composite z-score [3] | composite z-score [4] | composite z-score [5] | composite z-score [6] | composite z-score (Sam68 (KHDRBS1)) | composite z-score [7] | composite z-score [8] | composite z-score [9] | composite z-score [10] | composite z-score [11] | composite z-score [12] | composite z-score [13] | composite z-score [14] | z-score [15] | composite z-score (Lefty1) | composite z-score [16] | z-score [17]
1 | CC(CCN1CCCc2nc(C)c(C)cc21)=NOC(C)CN1CCCCc2nc(C)c(C)cc21 (stereo not given) | -0.0931 | 1.62 (inactive) | 0.539 | 0.101 | 0.618 | 0.84 | 0.247 | 1.3 | 1.06 | 1.01 | 0.363 | 1.2 | 0.687 | 0.567 | 1.27 | 0.785 | 0.539 | 0.91 | 0.829 | -0.0922 (inactive)
2 | CC(C)CON=C1C[C@@H](O)[C@@H](O)[C@@H]2[C@@H]3C(=O)N(c4cccc(Oc5ccccc5)c4)C(=O)[C@@H]3CC[C@@H]12 | 0.621 | 0.0388 (inactive) | -0.0377 | -0.121 | 0.418 | 1.04 | 0.118 | 1.17 | 0.232 | 1.13 | 0.89 | 0.762 | 0.0599 | 1.02 | 0.266 | 0.314 | -0.289 | 0.13 | 0.561 | -0.172 (inactive)
3 | Cn1c(=O)n2n(c1=O)[C@H]1[C@H](O)[C@@H]3O[C@@H]3C(=NOCc3ccccc3)[C@H]1CC2 | 0.0494 | -0.054 (inactive) | -0.112 | -0.14 | 0.487 | 0.444 | -0.0493 | 0.557 | -0.37 | -0.136 | 0.192 | -0.624 | 0.13 | -0.867 | -0.104 | -0.478 | 0.874 | 0.3 | 0.349 | -0.101 (inactive)
4 | COC(=O)CC=C[C@@H](C)[C@@H](C=NOC[C@H]1O[C@H](c2ccccc2)C=C[C@@H]1Oc1ccc(OC)cc1)NS(=O)(=O)c1ccc(C)cc1 | -0.453 | -0.769 (inactive) | -0.196 | -0.138 | -0.648 | -0.588 | -0.689 | -1.18 | 0.156 | -2.02 | -1.16 | -1.1 | -0.217 | -0.85 | -1.04 | -0.528 | -0.173 | -1.11 | -0.542 | 0.847 (inactive)
5 | CCOC(=O)NN=C1C[C@@H](O)[C@@H](O)[C@@H]2[C@@H]3C(=O)N([C@@H](C)c4ccccc4)C(=O)[C@@H]3CC[C@H]12 | 0.0904 | -0.36 (inactive) | -0.0647 | -0.0424 | -0.119 | -0.156 | -0.111 | 0.338 | 0.183 | 0.297 | 0.236 | 0.416 | -0.35 | 0.65 | 0.285 | 0.166 | -0.877 | 0.246 | 0.152 | 0.846 (inactive)
6 | COC(=O)CC=C[C@@H](C)[C@@H](C=NO[C@@H](C)c1cn([C@H](CO)Cc2ccccc2)nn1)NS(=O)(=O)c1ccc(C)cc1 | -0.193 | -0.0278 (inactive) | 0.107 | -0.103 | -0.146 | -0.306 | 0.232 | 0.43 | 0.784 | -0.419 | 1.56 | 0.332 | 0.265 | 0.982 | 0.95 | 0.459 | -0.517 | 0.681 | 0.0187 | -1.28 (inactive)
7 | CCOC(=O)CCN1C(=O)[C@H]2[C@H]3[C@H](O)[C@H](O)CC(=NOCc4ccccc4)[C@H]3CC[C@H]2C1=O | -0.271 | 0.119 (inactive) | 0.191 | -0.0467 | -0.19 | 0.343 | -0.27 | 0.152 | 0.578 | -0.477 | 0.0669 | -0.469 | -0.017 | 0.658 | -0.851 | -0.772 | 0.229 | -0.579 | 0.343 | 0.563 (inactive)
8 | CO[C@H]1COC(=O)[C@H](C)NC(=O)[C@@H](C)COC(=O)[C@H]2CCCN2C(=O)CC=C[C@H]1C | -0.74 | -0.533 (inactive) | -0.178 | -0.148 | -0.273 | -0.414 | -0.0354 | 0.476 | 1.17 | -0.229 | -0.395 | 0.185 | 0.0089 | -0.157 | 0.593 | 0.806 | -0.392 | 0.632 | -0.375 | 0.574 (inactive)
9 | CCOC(=O)[C@H](CC(C)C)NC(=O)CCC1CC(OC(=O)NCc2cccc3ccccc23)CC2(CCCC(COC(=O)NCCOC)O2)O1 (stereo not given in full) | 0.222 | -0.166 (inactive) | 0.0306 | -0.0195 | 0.431 | 1.02 | -0.0557 | 1.29 | 0.156 | 0.782 | 0.427 | 1.19 | 0.175 | 0.959 | 0.602 | 0.648 | -0.157 | 0.436 | 0.167 | 0.561 (inactive)
10 | COc1ccc(O[C@H]2C=C[C@@H](c3ccccc3)O[C@@H]2CON=C(C)CCC(=O)OC[C@H]2O[C@H](c3ccccc3)C=C[C@@H]2Oc2ccc(OC)cc2)cc1 | 0.12 | 0.456 (inactive) | -0.165 | -0.123 | -0.62 | -1.14 | -0.295 | -2.54 | -0.633 | -0.652 | 0.704 | -2.01 | -0.204 | -0.218 | -0.174 | -0.922 | 0.0976 | -0.162 | -1.13 | 1.27 (inactive)
11 | C[C@@H](c1ccccc1)N1C(=O)[C@H]2[C@H]3[C@H](O)[C@H](O)CC(=O)[C@H]3CC[C@H]2C1=O | 0.587 | -0.0023 (inactive) | -0.367 | -0.226 | -0.125 | 0.241 | 0.567 | 0.626 | 0.747 | 0.336 | 0.335 | 0.654 | 0.336 | 0.747 | 0.213 | 0.284 | 0.911 | 0.134 | 0.0458 | -1.36 (inactive)
